Compounds with a hit are over-represented: about 11% of the library has one in this group of screens.
G9a inh: qHTS Assay for Inhibitors of Histone Lysine Methyltransferase G9a. Histone-lysine N-methyltransferase EHMT2 (Homo sapiens), Q96KQ7. G9a H3K9 monomethylation, AlphaScreen, 2 h. Potency, µM (top dose mostly 102 µM), inactives show at the top dose activity, negative = inhibition, most hits filed as inhibitors. 350,000 compounds, 8.8% hits. AID 504332, 2011; note: % is set by controls: 0 for no effect and ±100 for the full control effect; nearly all actives have a fitted effect of over 75% in size
Target sequence (Q96KQ7 913-1193 limits assumed): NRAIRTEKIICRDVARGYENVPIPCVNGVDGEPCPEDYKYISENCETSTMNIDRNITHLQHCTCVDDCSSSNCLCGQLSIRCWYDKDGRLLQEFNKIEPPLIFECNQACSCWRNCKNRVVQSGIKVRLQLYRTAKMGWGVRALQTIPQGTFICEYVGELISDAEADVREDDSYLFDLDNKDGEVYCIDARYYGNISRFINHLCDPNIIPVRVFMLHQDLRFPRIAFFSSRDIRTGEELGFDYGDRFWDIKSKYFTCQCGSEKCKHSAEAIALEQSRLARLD
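Signal arises when biotinylated H3K9 peptide, once monomethylated, bridges streptavidin donor and antibody-captured acceptor beads. Enzyme at 20 nM was preincubated 15 min with test compounds; peptide 500 nM and SAM 20 uM then reacted for 2 h.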
L3MBTL1 inh: qHTS Assay for the Inhibitors of L3MBTL1 | Lethal(3)malignant brain tumor-like protein 1 (Homo sapiens), Q9Y468 | AlphaScreen L3MBTL1–H3K9me1 peptide binding | Potency, µM (highest dose often 57.1 µM), inactives show at the top dose activity, negative = inhibition, hits mostly inhibitors | 230,000 compounds, 0.66% hits | AID 485360, 2010; note: % is set by controls: 0 for no effect and ±100 for the full control effect; nearly all actives have a fitted effect of over 60% in size
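AlphaScreen proximity signal between nickel-chelate acceptor and streptavidin donor beads (final 10 ug/mL) reports binding of 50 nM L3MBTL1 to 75 nM biotin-H3 K9me1 peptide; complex incubated with compounds 30 min at room temperature; cefsulodin titration as control.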
HP1b chromo inh: HTS for Inhibitors of HP1-beta Chromodomain Interactions with Methylated Histone Tails | 390,000 compounds, 0.56% hits | Potency, µM (top dose mostly 114 µM), for inactives: at the highest dose activity change, negative = inhibition, actives largely listed as inhibitors | Chromobox protein homolog 1 (Homo sapiens), P83916 | AlphaScreen HP1-beta / biotin-H3K9me3 peptide binding; note: nearly all actives have a fitted effect of over 70% in size
Target sequence (P83916 whole entry, looked up): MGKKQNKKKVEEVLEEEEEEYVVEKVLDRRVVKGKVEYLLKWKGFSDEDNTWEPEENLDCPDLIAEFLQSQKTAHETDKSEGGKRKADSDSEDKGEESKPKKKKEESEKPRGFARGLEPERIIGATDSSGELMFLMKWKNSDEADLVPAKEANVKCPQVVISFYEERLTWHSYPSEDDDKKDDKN
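AlphaScreen: HP1-beta (50 nM) preformed 30 min with biotin-H3(1-18)K9me3 peptide (50 nM) in PBS pH 7.4, 0.01% Tween-20. Compound added for 30 min at RT, then streptavidin donor/nickel chelate acceptor beads (10 ug/mL) for 30 min.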
BAZ2B block: qHTS Assay for Inhibitors of BAZ2B; Bromodomain adjacent to zinc finger domain protein 2B (Homo sapiens), Q9UIF8; AlphaScreen BAZ2B-H3K14Ac peptide displacement; Potency, µM (series often up to 114 µM), inactives show at the top dose activity change, negative = inhibition, actives largely listed as inhibitors; 360,000 compounds, 4.4% hits; AID 504333, 2011; note: % is set by controls: 0 for no effect and ±100 for the full control effect; nearly all actives have a fitted effect of over 60% in size
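Inhibition is scored as reduced AlphaScreen emission. The BAZ2B/b-H3(5-23)K14Ac complex (50 nM each) in PBS pH 7.4, 0.01% Tween-20 meets compound (up to 110 uM) for 30 min at RT before bead addition.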
JMJD2A Tudor: qHTS Assay for Inhibitors of JMJD2A-Tudor Domain; Lysine-specific demethylase 4A (Homo sapiens), O75164; AlphaScreen JMJD2A-Tudor / H3K4me3 peptide binding; Potency, µM (doses to about 114 µM), for inactives: at the top dose activity change, negative = inhibition, hits mostly inhibitors; 390,000 compounds, 4.4% hits; note: % is set by controls: 0 for no effect and ±100 for the full control effect; nearly all actives have a fitted effect of over 50% in size
An asterisk follows results filed as active; ? = inconclusive; / = no result given; [ ] = remark or other dose. Calls come from the whole dose curve; as a rule, active = well fitted inhibition curve with a large enough effect; inconclusive = small, poorly fitted or top-dose-only effect; inactive = no such curve, though single readings can be large or run the other way. Potency is the fitted concentration of half-maximal effect.

SMILES	G9a inh	L3MBTL1 inh	HP1b chromo inh	BAZ2B block	JMJD2A Tudor
O=C(Nc1cc(S(=O)(=O)N2CCOCC2)ccc1N1CCCCC1)c1ccccc1	-14.1%[59 µM]	4.5%	22.3%	-0.9%	-21.1%
COc1cccc(-c2nc(SCC(=O)Nc3ccc4c(c3)OCCO4)c(-c3ccccc3)[nH]2)c1	?	/	17.1%	-33.3%	?
COc1cccc(-n2cc(C(=O)Nc3ccccc3C(N)=O)c3ccccc3c2=O)c1	-32.8%[59 µM]	/	-6.7%	-23.6%	-28.9%
COc1ccc(NC(=O)/C(C#N)=C/c2ccc(-c3ccccc3C(=O)O)o2)cc1	-6.3%	3.5%	12.6%	-21.4%	-30.6%
C(=N\Nc1ccc2nncn2n1)/c1ccco1	15.2%	/	16.4%	-25.1%	2.1%
Cc1cccc(N2CN=c3s/c(=C\c4ccccn4)c(=O)n3C2)c1	21.5%	-5.8%	44.5%	-4.6%	-11.5%
CCOc1c2c(c(-c3ccc4c(c3)OCO4)c3cc(OC)c(OC)cc13)C(=O)OC2	/	/	-6.2%	/	-14.9%
O=C(Nc1nnc(-c2cccnc2)o1)c1cccc([N+](=O)[O-])c1	-3.2%	/	/	?	/
C=C1CC[C@H](O)C/C1=C/C=C1\CCC[C@]2(C)C([C@H](C)CC[C@@H](O)C(C)(C)O)CC[C@@H]12 (some centres undefined)	27.5%[59 µM]	/	/	/	/
COC(=O)CN=Cc1c(O)n(-c2ccc(Cl)cn2)c(=O)c2ccccc12	-2.4%	4.4%	23.8%	-1.4%	-11.5%
CCOC(=O)c1c(Nc2cc(C)cc(C)c2)nnc(-c2ccccc2)c1-c1ccccc1	3.55µM*	/	-5.3%	-38.2%	?
Cc1ccc(N2CC(C(=O)Nc3nnc(SCCC4OCCO4)s3)CC2=O)cc1 (centres undefined)	12.6µM*	/	31.4%	-8.7%	-9.6%
O=C(CCS(=O)(=O)c1ccc(Br)cc1)Nc1ccc(Br)cc1F	?	?	-25.1%	50.1µM*	-34.8%[57.1 µM]
COc1ccc(-n2c(C)cc(/C=C3\C(=N)N4N=C(CC(=O)N5CCOCC5)SC4=NC3=O)c2C)c(OC)c1	8.2%	/	-2.7%[57 µM]	?	?
O=C(CCl)Nc1nc(-c2ccco2)c(-c2ccco2)s1	11.2µM*	-8.4%	?	50.1µM*	?
CCOC(=O)N1CCN(S(=O)(=O)c2ccc(C(=O)N(CCCN(C)C)c3nc4cc(OC)ccc4s3)cc2)CC1	56.2µM*	-17.7%	9.6%	-11.4%	-34.9%
CCOc1ccc(CC(=O)NCCc2sc3nc(-c4ccc(F)cc4)nn3c2C)cc1	9.6%[59 µM]	/	-3.6%	-2.9%	-10.1%
Cc1cc(C)n(Cc2n[nH]c(=S)n2Cc2ccccc2)n1	15.8µM*	-3.0%	43.9%	-4.7%	22.4µM*
CCCCCOc1ccc(/C(C)=N/NC2=NCCN2)cc1	8.2%	10.5%	33.3%	-19.7%	-9.3%
O=C(N/N=C/c1ccncc1)c1cccc(N/N=C/c2ccncc2)c1	?	-8.6%	-5.9%	-21.0%	?
COc1ccc(C(=O)NCC(c2ccc3c(c2)OCO3)N2CCOCC2)cc1OC (centres undefined)	10.1%[59 µM]	/	31.7%[57 µM]	0.2%	0.0%
CCCN1C(=O)/C(=C\c2nc3ccccc3c(=O)[nH]2)c2ccccc21	31.6µM*	-11.5%	-13.4%	?	-15.8%
Cc1cc(NC(=O)CSC2=NS(=O)(=O)c3ccccc3N2)no1	?	7.2%	15.4%	-8.8%	-9.0%
Cc1cc(Cl)cc(C)c1OCCNCc1ccccc1	7.94µM*	11.2%	?	70.8µM*	0.794µM*
Cc1ccc(C(=O)NC2(O)C(=O)c3ccccc3C2=O)cc1C	50.1µM*	/	14.6%	-19.6%	-3.8%
SMILES	G9a inh	L3MBTL1 inh	HP1b chromo inh	BAZ2B block	JMJD2A Tudor
Cn1c(=O)c(C#N)c(-c2ccc(F)cc2)c2cc(C(=O)c3cc(Cl)cc(Cl)c3O)cnc21	?	-2.8%	?	35.5µM*	44.7µM*
CCOC(=O)C1CCN(c2c(C(=O)c3ccccc3)cnc3ccc(Cl)cc23)CC1	?	/	27.8%	-38.4%	-31.0%
CCN(CC)C(=O)CN1CCN(c2ncccn2)CC1	5.62µM*	3.1%	?	25.1µM*	4.47µM*
COc1ccc(-c2nsc(NC(=O)COc3ccc(C)c(C)c3)n2)cc1	-30.0%[59 µM]	/	32.0%	-5.1%	-7.5%
O=C(Nc1nnc(C2CCCCC2)s1)C1CCN(C(=O)c2ccco2)CC1	/	/	24.8%	/	-19.1%
Cc1ccccc1Nc1nnc(-c2ccc(C)c(S(=O)(=O)N3CCCCC3)c2)c2ccccc12	-0.1%[59 µM]	/	5.8%	-16.4%	-30.1%
Cc1[nH]n(-c2ccccc2)c(=O)c1C(c1ccccc1C(=O)O)c1c(C)[nH]n(-c2ccccc2)c1=O	?	4.6%	34.2%	-28.7%	-9.5%
Cc1ccc(NC(=O)CN(C)C(=O)Cc2ccc3c(c2)CCC3)cc1	50.1µM*	-1.4%	31.9%	9.2%	-0.7%
CC12CCC(C(=O)N(CCCN3CCN(Cc4ccccc4)CC3)C1=O)C2(C)C (centres undefined)	?	-4.3%	4.6%	50.1µM*	?
CCC(C)NCCOCCOc1ccc(Cl)c2ccccc12 (centres undefined)	12.6µM*	6.6%	-1.5%	?	-20.7%
COc1ccc(-c2nc(C)c(CCNC(=O)C(=O)Nc3ccccc3F)s2)cc1	21.3%[59 µM]	/	15.0%[57 µM]	1.7%	-14.8%
O=C(O)CSc1ncnc2c1sc1nc(-c3ccccc3)c3c(c12)CCC3	39.8µM*	/	-33.7%[57 µM]	50.1µM*	50.1µM*
O=c1oc2ccc(F)cc2cc1-c1nc(-c2cccs2)no1	-1.2%[59 µM]	/	23.2%	-15.0%	-18.3%
CCOc1ccc(CC(=O)OCN2C(=O)c3ccccc3C2=O)cc1	39.8µM*	17.1%	22.6%	-3.0%	-3.4%
c1ccc(N2CCN(c3nc4ccccc4n4cnnc34)CC2)cc1	-9.9%	/	24.0%	-20.7%	-27.6%
O=C1N/C(=C/c2ccc(N3CCOCC3)o2)C(=O)N1c1ccccc1	10µM*	7.0%	-20.2%	-27.5%	?
COc1ccc2[nH]c(=O)c(-c3noc(-c4ccccc4)n3)cc2c1	?	-10.4%	42.5%	50.1µM*	?
O=C(OCC(=O)c1ccc(Cl)cc1Cl)c1ccccn1	/	?	28.2%	/	39.8µM*
COc1cc(C(=O)Oc2c(CN3CCOCC3)cc(Cl)c3cccnc23)cc(OC)c1OC	-15.7%	/	16.6%	20µM*	56.2µM*
Cc1ccc(S(=O)(=O)N2CCC(C(=O)Nc3ccc(C)c(Cl)c3)CC2)cc1	-26.0%[59 µM]	/	35.5%	1.6%	-5.5%
CCOC(=O)C(CCc1ccccc1)NC(C)C(=O)N1Cc2cc(OC)c(OC)cc2CC1C(=O)O (centres undefined)	-26.9%[12.7 µM]	/	/	/	/
CCOC(=O)c1ncccc1NC(=O)CC(=O)Nc1cccnc1C(=O)OCC	/	/	20.5%	/	12.6µM*
Cc1ccc(/C=N/n2c(-c3cccs3)n[nH]c2=S)cc1	0.447µM*	-4.2%	5.0%	-26.0%	50.1µM*

Assay outcomes as filed in PubChem BioAssay.
